Reference: PubChem BioAssay
Active and inactive are the calls of the source.

Experiments:
[1] = anti-His antibody binders, primary screen, artefact control for SMM control protein annotation, biochemical, small-molecule microarray, 635 nm fluorescence (AID 1128); settings: anti-His Alexa647 antibody binding, higher = more signal;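 note: score merges feature fluorescence with signal-to-noise for each printed compound spot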
[2] = system: Human papillomavirus type 1a E7 protein (residues 1-88); assay: HPV1a E7 small-molecule binders, primary screen, biochemical, small-molecule microarray, residues 1-88, 635 nm (AID 1129); settings: small-molecule microarray binding, fluorescence 635 nm; higher = more signal
[3] = target: Focal adhesion kinase 1 (Homo sapiens) (UniProt Q05397); assay: small-molecule microarray binders of FAK, primary screen, biochemical, 635/667 nm fluorescence, BSA, DTT (AID 1130); settings: PTK2 binding, 635 nm fluorescence, higher = more signal;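 note: composite of spot emission at 667 nm and signal to noise over triplicate slides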
[4] = system: Fibrinogen (Alexa647-labelled); assay: fibrinogen binders on compound microarrays, profiling panel, artefact control for SMM control-protein annotation, biochemical, small-molecule microarray, 635/667 nm fluorescence (AID 1131); settings: fibrinogen-A647 binding fluorescence, higher = more signal;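 note: z-score merges 667 nm fluorescence with per-spot signal-to-noise over triplicate slides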
[5] = target: Follistatin (Homo sapiens) (UniProt P19883); assay: follistatin binders on small-molecule microarrays, primary screen, biochemical, small-molecule microarray, 635/667 nm fluorescence (AID 1132); settings: FST binding, 635 nm fluorescence, higher = more signal
[6] = target: Fibroblast growth factor 2 (Homo sapiens) (UniProt P09038); assay: FGF2 binders on small-molecule microarrays, primary screen, biochemical, small-molecule microarray, 635/667 nm fluorescence (AID 1133); settings: small-molecule microarray binding, FGF2, fluorescence 635/667; higher = more signal
[7] = mitochondrial membrane potential change in A549 cells, profiling panel, cell-based, JC-1 fluorescence, basal, 24 h, 100 nL (AID 1138); settings: higher = more signal;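 note: A549 lung adenocarcinoma cells under basal conditions with no added stimulus; test concentration not given here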
Lefty1 = Lefty1 binders on small-molecule microarrays, primary screen, biochemical, small-molecule microarray, 635/667 nm fluorescence (AID 1139); settings: small-molecule microarray binding, fluorescence 635/667; higher = more signal
[8] = system: wheat germ agglutinin (Triticum aestivum), Alexa647-labelled; assay: wheat germ agglutinin binders on compound microarrays, profiling panel, artefact control for SMM control-protein annotation, biochemical, small-molecule microarray, 635/667 nm fluorescence (AID 1140); settings: WGA-A647 binding, 635 nm fluorescence, higher = more signal;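 note: score merges 667 nm feature emission with signal to noise over triplicate slides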
[9] = target: Luciferin 4-monooxygenase (Photinus pyralis) (UniProt P08659); assay: firefly luciferase enzyme inhibitors, primary screen, biochemical, luminescence, purified enzyme, 2006 set (AID 1141); settings: SteadyGlo luminescence, 30 min, higher = more signal, called active from +8 up or from −8 down;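 note: cell-free assay with purified firefly luciferase at 100 ng per well in PBS; test concentration not given here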
Chain of Luciferin 4-monooxygenase (Photinus pyralis) (P08659 whole entry, looked up): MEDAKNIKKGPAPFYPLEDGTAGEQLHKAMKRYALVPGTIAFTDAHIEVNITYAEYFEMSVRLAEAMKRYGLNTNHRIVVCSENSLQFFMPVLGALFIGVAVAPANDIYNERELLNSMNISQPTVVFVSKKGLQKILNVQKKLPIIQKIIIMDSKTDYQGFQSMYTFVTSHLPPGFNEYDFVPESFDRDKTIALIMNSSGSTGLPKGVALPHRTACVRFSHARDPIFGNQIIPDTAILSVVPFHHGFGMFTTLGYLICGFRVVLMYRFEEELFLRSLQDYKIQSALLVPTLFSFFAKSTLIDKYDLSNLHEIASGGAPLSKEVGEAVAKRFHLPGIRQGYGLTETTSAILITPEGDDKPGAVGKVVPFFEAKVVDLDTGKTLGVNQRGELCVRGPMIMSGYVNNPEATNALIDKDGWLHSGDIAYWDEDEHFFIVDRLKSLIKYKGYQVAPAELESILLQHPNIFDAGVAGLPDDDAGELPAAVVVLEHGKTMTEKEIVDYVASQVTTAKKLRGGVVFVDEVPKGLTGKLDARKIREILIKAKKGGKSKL

Chain of Follistatin (Homo sapiens) (P19883 whole entry, looked up): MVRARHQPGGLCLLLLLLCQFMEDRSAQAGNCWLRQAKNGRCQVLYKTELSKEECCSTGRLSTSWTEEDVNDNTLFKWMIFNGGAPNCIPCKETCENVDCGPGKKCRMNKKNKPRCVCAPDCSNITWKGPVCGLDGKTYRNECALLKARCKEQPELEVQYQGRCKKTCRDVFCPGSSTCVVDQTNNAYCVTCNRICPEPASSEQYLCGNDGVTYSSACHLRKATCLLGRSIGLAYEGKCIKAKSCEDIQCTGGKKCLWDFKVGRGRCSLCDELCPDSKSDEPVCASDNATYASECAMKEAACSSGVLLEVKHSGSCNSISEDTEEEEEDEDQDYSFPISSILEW
Chain of Focal adhesion kinase 1 (Homo sapiens) (Q05397 whole entry, looked up): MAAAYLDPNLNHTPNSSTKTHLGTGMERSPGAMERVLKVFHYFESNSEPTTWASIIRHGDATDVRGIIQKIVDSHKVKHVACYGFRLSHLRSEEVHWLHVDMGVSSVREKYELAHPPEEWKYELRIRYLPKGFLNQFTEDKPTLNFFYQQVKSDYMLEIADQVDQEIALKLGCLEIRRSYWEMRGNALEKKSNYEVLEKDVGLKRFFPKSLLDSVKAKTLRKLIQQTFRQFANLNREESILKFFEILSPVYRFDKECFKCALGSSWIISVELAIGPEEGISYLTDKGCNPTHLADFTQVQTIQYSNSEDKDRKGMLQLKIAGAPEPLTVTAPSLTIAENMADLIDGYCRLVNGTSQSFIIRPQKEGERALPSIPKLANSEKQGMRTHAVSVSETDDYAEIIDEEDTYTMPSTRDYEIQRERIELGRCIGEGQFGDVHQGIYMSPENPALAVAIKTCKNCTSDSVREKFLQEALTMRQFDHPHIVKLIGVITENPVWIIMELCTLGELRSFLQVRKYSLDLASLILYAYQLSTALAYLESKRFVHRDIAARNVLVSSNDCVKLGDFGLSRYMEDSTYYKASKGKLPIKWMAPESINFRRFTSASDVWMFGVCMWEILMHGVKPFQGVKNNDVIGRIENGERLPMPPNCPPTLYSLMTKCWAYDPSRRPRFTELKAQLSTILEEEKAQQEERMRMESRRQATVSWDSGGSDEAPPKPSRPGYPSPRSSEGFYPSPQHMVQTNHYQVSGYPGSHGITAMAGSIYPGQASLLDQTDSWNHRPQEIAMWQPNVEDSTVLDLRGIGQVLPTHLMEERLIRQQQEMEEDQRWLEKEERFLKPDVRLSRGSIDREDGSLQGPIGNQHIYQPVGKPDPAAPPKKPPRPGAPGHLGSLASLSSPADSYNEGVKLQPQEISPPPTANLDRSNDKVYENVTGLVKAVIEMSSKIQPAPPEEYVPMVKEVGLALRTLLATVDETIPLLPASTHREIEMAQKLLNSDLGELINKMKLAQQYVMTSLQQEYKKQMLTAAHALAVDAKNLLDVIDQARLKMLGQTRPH
Chain of Fibroblast growth factor 2 (Homo sapiens) (P09038 whole entry, looked up): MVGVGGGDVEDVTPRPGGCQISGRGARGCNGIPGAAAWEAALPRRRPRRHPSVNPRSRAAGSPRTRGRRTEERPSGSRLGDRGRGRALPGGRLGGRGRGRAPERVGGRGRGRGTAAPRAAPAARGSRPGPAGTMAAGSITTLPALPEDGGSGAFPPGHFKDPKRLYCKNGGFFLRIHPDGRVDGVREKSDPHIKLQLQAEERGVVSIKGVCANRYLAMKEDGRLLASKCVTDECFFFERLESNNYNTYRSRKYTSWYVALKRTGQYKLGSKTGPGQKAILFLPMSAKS

Row | Structure (SMILES) | composite z-score [1] | composite z-score [2] | composite z-score [3] | composite z-score [4] | composite z-score [5] | composite z-score [6] | z-score [7] | composite z-score (Lefty1) | composite z-score [8] | z-score [9]
1 | CCOC(=O)C[C@H]1[C@H](OC(=O)c2ccc(-c3ccccc3)cc2)[C@@H](NC(=O)Cc2ccc(OC)cc2)c2cc(OCCCO)ccc2N1C(=O)Cc1ccc(OC)cc1 | -0.871 | -0.0151 | 0.0348 | 0.15 | 0.0322 | -0.0269 | 1.94 | -0.289 | 0.175 | -0.754 (inactive)
2 | COC(=O)[C@@]1(Cc2ccc(F)cc2)[C@H]2c3cc(C(=O)N4CCCC4)n(CC4CC4)c3C[C@H]2CN1C(=O)c1ccccc1 | 2.46 | 1.28 | 0.467 | 1.03 | 1.26 | 0.107 | 0.699 | -0.39 | 0.718 | 1.35 (inactive)
3 | COc1cc2c(cc1O)C(c1cccs1)N(Cc1sc3ccccc3c1Cl)CC2 (stereo not given) | 2.64 | 1.28 | 0.379 | 1.01 | 1.14 | 0.841 | -0.702 | 0.72 | 1.19 | -0.42 (inactive)
4 | CC(C)C(=C=CC[C@@H](O)c1cccc(OCCO)c1)C[C@@H](O)c1ccccn1 | 1.39 | -0.0234 | 0.0046 | -1.15 | 0.484 | -0.0241 | 0.386 | 0.402 | 0.782 | 0.179 (inactive)
5 | NCCCCCNC(=O)[C@@H]1C[C@@H]2C(=O)N3CCC[C@H]3C(=O)N2[C@@H]1c1ccc(O)cc1 | 0.509 | 1.18 | 0.139 | 0.788 | 1.17 | 0.428 | 0.375 | 1.08 | 0.955 | -0.444 (inactive)
6 | CC(=O)n1cc(C(O)C2C=CC3C(=O)N(c4ccccc4)C(=O)C3N2Nc2ccc(C(C)C)cc2)c2ccccc21 (stereo not given) | 0.701 | 1.2 | 1.03 | 1.02 | 1 | 0.672 | 0.662 | 0.304 | 0.743 | 0.22 (inactive)
7 | CCOC(=O)C1=C[C@@H](C(C)(C)C)N(S(=O)(=O)c2ccc(C)cc2)[C@H]1c1ccccc1 | 0.761 | 1.16 | 0.329 | 0.706 | 1.11 | 0.136 | 2.21 | 0.523 | 1.09 | 0.756 (inactive)
8 | CN1C(=O)C2C=CC(C(O)c3ccc(F)cc3)N(NC(=O)OC(C)(C)C)C2C1=O (stereo not given) | 0.322 | 0.878 | 0.22 | 0.81 | 0.344 | -0.475 | -0.946 | 0.0813 | 0.381 | -0.507 (inactive)
9 | CCOC(=O)C1=C[C@@H](C(C)(C)C)N(S(=O)(=O)c2ccc(C)cc2)[C@H]1c1ccc(C)cc1 | 0.505 | 1.16 | -0.115 | 0.958 | 1.29 | 0.949 | 4.52 | 1.12 | 0.764 | 0.715 (inactive)
10 | COCCOC(=O)N1C(=O)[C@@]2(c3cc(C#CCC(C(=O)OC)C(=O)OC)ccc31)[C@H](C(=O)NC[C@H](O)c1ccccc1)[C@H]1C(=O)O[C@H](c3ccccc3)[C@H](c3ccccc3)N1[C@@H]2c1ccc(OCCO)cc1 | 1.02 | 1.19 | 0.427 | 0.891 | 1.4 | 1.58 | -1.58 | 1.32 | 0.309 | -0.997 (inactive)
11 | C=C(COC)C(=O)CC[C@@H](OC(=O)c1cccnc1)c1ccccc1OCCO | 2.06 | 0.284 | -0.54 | 0.555 | 0.974 | 1 | -0.0536 | 0.139 | 0.287 | -5.44 (inactive)
12 | COc1cc(NN2C(C(O)c3ccc(I)cc3)C=CC3C(=O)N(c4ccccc4)C(=O)C32)cc(OC)c1OC (stereo not given) | 2.4 | 1.24 | 0.522 | 0.993 | 1.2 | 0.562 | 0.235 | 0.52 | 1.39 | -0.285 (inactive)
13 | CC1(C)C(=O)C(c2ccccc2)=C2CN3C(=O)N(CCc4ccccc4)C(=O)C3(Cc3ccc(C(F)(F)F)cc3)C=C21 (stereo not given) | 0.478 | 1.21 | 1.32 | 0.414 | 0.376 | -0.729 | 0.37 | -0.285 | 0.57 | 1.24 (inactive)
14 | CC(C)CNC(=O)[C@@H]1c2ccccc2C(=O)N(C2CCCCC2)[C@H]1c1ccc(CO)cc1 | 0.978 | 0.589 | -0.292 | -0.467 | 0.196 | -0.184 | 1.83 | -0.991 | -0.321 | -1.66 (inactive)
15 | C=C(COC)C(=O)CC[C@H](OC(C)=O)c1ccc(OCCO)cc1 | 0.943 | 0.0389 | -0.267 | -0.0148 | 1.51 | 1.43 | -0.686 | 1.46 | 0.777 | -0.574 (inactive)
16 | C[C@]1(C(=O)O)c2ccccc2C(=O)N(Cc2ccc(OC(F)(F)F)cc2)[C@H]1c1ccc(CO)cc1 | 1.1 | 0.409 | 0.609 | 0.0748 | -0.156 | -0.381 | 0.447 | -0.685 | 0.596 | 0.0795 (inactive)
17 | COc1ccc(C(O)C2C=CC3C(=O)N(c4ccccc4)C(=O)C3N2Nc2ccc(C(C)C)cc2)c2ccccc12 (stereo not given) | 1.74 | 1.25 | 0.588 | 0.976 | 0.862 | -0.25 | 0.543 | 0.031 | 0.838 | -1.65 (inactive)
